From PMC4336329 (PLoS ONE, 2015)
About 14,000 (4.5%) of roughly 310,000 compounds showed an effect of 50% or more. Effects have a minus sign here. This is one part of a sample in which strong results are shown more often than they occur.

molecular target: human ether-à-go-go-related gene (hERG) potassium channel (human, UniProt Q12809); test: primary screen, population patch clamp on CHO cells stably expressing hERG; higher = less effect of the substance
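Note: peak tail current of the secondary pulse compared with the same well before compound.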

Sequence of human ether-à-go-go-related gene (hERG) potassium channel (Q12809 whole entry, looked up): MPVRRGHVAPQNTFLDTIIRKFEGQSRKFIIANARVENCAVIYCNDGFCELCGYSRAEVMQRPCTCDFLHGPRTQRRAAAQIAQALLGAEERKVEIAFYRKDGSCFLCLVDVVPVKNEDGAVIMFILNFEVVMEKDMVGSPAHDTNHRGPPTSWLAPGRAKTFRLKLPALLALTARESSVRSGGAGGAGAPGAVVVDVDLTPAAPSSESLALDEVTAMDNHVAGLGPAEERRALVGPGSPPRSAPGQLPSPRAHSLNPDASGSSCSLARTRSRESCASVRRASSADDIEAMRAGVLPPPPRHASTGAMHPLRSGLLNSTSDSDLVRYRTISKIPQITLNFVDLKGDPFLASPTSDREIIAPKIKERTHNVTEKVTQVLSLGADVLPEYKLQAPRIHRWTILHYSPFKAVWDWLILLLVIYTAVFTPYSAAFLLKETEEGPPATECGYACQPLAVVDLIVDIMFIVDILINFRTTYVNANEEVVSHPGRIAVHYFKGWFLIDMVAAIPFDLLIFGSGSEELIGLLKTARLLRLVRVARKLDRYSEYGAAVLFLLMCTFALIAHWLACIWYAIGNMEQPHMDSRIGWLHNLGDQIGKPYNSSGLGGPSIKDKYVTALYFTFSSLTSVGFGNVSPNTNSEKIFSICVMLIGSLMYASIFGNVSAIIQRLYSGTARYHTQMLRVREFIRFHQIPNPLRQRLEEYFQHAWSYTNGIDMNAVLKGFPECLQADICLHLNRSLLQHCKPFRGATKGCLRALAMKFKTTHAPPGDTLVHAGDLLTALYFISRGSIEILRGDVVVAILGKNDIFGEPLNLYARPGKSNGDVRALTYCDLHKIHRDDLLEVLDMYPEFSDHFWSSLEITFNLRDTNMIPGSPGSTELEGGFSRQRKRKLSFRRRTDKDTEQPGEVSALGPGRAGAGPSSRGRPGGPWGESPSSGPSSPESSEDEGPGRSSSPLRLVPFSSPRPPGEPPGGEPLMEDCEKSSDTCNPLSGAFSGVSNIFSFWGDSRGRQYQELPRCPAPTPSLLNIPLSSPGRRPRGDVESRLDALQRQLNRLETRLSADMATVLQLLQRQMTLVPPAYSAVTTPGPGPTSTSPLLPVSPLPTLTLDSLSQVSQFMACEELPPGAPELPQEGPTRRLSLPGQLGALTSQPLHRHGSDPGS

Row | SMILES | hERG current change (%, negative = inhibition) at 10uM [%]
1 | COc1cc(Cl)c(C)cc1NC(=O)COC(=O)c1cc(SC)ccc1Cl | 8.99
2 | CCOC(=O)N1CCC(NS(=O)(=O)c2ccc(C#N)cc2)CC1 | -2.64
3 | O=C1CN=C(c2ccccc2)c2ccccc2N1 | 8.11
4 | CN(C)c1ccc(S(=O)(=O)N2CCCCC2)cc1NC(=O)C1CSC2(C)CCC(=O)N12 (stereo not shown) | -22.3
5 | COc1cc2ccccc2cc1C(=O)N(CCN(C)C)c1nc2ccc(Br)cc2s1.Cl | 9.85
6 | O=C(CN(c1ccccc1)S(=O)(=O)c1ccccc1)N1CCOCC1 | 4.9
7 | COc1ccc(C)cc1Cn1c(S(C)(=O)=O)nc2ccccc21 | -9.64
8 | Cc1ccc(C(=O)N/C(=C/c2ccc(-c3cccc([N+](=O)[O-])c3)o2)C(=O)NCCCN(C)C)cc1 | -80
9 | CCCCCCn1c(SCCOC)nc2c1c(=O)[nH]c(=O)n2C | -59.8
10 | CCC1CCCCN1CC(=O)c1c(C)[nH]c2ccccc12 (stereo not shown) | -27.4
11 | COc1ccc(CNC(=O)c2cc(S(=O)(=O)N3CCCC3)cn2C)cc1 | 13.2
12 | Nc1ccc2nc(-c3ccccc3)sc2c1 | 23.4
13 | CC(C)CNc1nc(N)c([N+](=O)[O-])c(N2CCCCCC2)n1 | -0.987
14 | COCCNc1ccc([N+](=O)[O-])cc1C(=O)Nc1cccc(C)n1 | -62.7
15 | CCOC(=O)c1c(NC(=O)CSc2nnc(Cc3ccccc3)o2)sc(C)c1C | 13.8
16 | Cc1ccc(S(=O)(=O)NN2C(=O)/C(=C/c3ccc(C(=O)O)cc3)SC2=S)cc1 | 19.9
17 | COc1ccc(C(=O)CCc2ccc(OC)c(OC)c2)cc1 | -10.3
18 | O=C(NCCCn1ccnc1)C(Cc1ccc([N+](=O)[O-])cc1)N1C(=O)c2ccccc2C1=O (stereo not shown) | -62.3
19 | COc1cccc(CNn2cnnc2)c1OCc1ccccc1F | 6.85
20 | O=C(C[n+]1cccc2ccccc21)c1ccc(NC(=O)c2ccccc2)cc1.[Br-] | 8.45
21 | O=[N+]([O-])c1ccc2c(c1)C(N1CCOCC1)/C(=C/COc1ccc(Cl)cc1Cl)O2 (stereo not shown) | -1.06
22 | COc1ccc(-n2c(O)c(C(C)=NCCc3c[nH]c4ccccc34)c(=O)[nH]c2=O)cc1 | 14.6
23 | CC(=O)Nc1ccc(C2CN(C)CC2C(=O)c2ccc(Cl)cc2)cc1 (stereo not shown) | -31.8

Row | SMILES | hERG current change (%, negative = inhibition) at 10uM [%]
24 | CCOC(=O)c1c(N)c2cc([N+](=O)[O-])ccc2n1C | 18.1
25 | Cc1ccc(N(CC(=O)N2CCOCC2)S(=O)(=O)c2ccccc2)cc1 | -2.35
26 | Cc1ccc([N+](=O)[O-])cc1S(=O)(=O)Nc1ccccn1 | 9.5
27 | CC1=C/C(=C\C=C(C#N)C#N)N(C)c2ccccc21 | 9.34
28 | O=C(NC1CCSc2ccccc21)c1cc(S(=O)(=O)N2CCOCC2)ccc1Cl (stereo not shown) | -18
29 | Cn1c(-[n+]2c(-c3ccccc3)cc(-c3ccccc3)cc2-c2ccccc2)nc2cc([N+](=O)[O-])ccc21.[I-] | -12.2
30 | CSc1ccc(NC(=O)N2CCC(C(=O)c3ccc(F)cc3)CC2)cc1 | -40.9
31 | CCn1c(-c2ccc([N+](=O)[O-])cc2)n[nH]c1=S | 9.07
32 | OCCC1CN(Cc2ccc(F)cc2Cl)CCN1CCc1ccccc1 (stereo not shown) | -67.4
33 | Cc1nn(CC(=O)NCc2ccc(C(=O)O)cc2)c(C)c1[N+](=O)[O-] | 21.5
34 | COc1c2ccccc2c(OC)c2ccccc12 | 12.9
35 | CC(=O)Nc1ccc(CN(C)CC2CCCN(CCc3cccc(C(F)(F)F)c3)C2)cc1 (stereo not shown) | -68.4
36 | NC(=O)c1ccsc1NC(=O)COC(=O)C1CCCN1C(=O)c1cccs1 (stereo not shown) | -63
37 | O=C(COc1cccnc1[N+](=O)[O-])Nc1ccc2c(c1)OCO2 | 6.1
38 | O=C(NC1CCCN(c2ccc(C(F)(F)F)cn2)C1)c1ccncc1 (stereo not shown) | -69.2
39 | c1cnc2c(SCc3ccc(-c4nnco4)cc3)cccc2c1 | 1.45
40 | O=C(N1CCCCCC1)N1CCN(S(=O)(=O)c2ccccc2)CC1 | -11.9
41 | CCOC(=O)CSc1nnc(-c2cc(OC)c(OC)c(OC)c2)o1 | 12.1
42 | CCOC(=O)N1CCN(C(=O)C2CCCN(Cc3nc(-c4ccc(Cl)cc4)oc3C)C2)CC1 (stereo not shown) | -70.9
43 | COc1cc2ccccc2cc1C(=O)N(CCN(C)C)c1nc2c(C)cccc2s1.Cl | 19.2
44 | COc1ccc(C2c3ccc4ccccc4c3Oc3ncn(Cc4ccco4)c(=N)c32)cc1OC (stereo not shown) | -62.9
45 | Cn1c(=O)cc(SCC(=O)NCC2CCCO2)c2ccc(Cl)cc21 (stereo not shown) | -7.37
46 | CCOc1ccc(S(=O)(=O)N2CCN(Cc3ccc4c(c3)OCO4)CC2)cc1Cl | -8.94

Row | SMILES | hERG current change (%, negative = inhibition) at 10uM [%]
47 | Cc1cccn2c(=O)c3cc(C(=O)NCCN4CCOCC4)c(=N)n(Cc4ccc(F)cc4)c3nc12 | -72.9
48 | O=C(c1ccco1)N1CCN(S(=O)(=O)c2ccc(Cl)cc2)CC1 | 2.47
49 | CC(C)Oc1ccc(S(=O)(=O)N2CCOCC2)cc1NC(=O)c1cc([N+](=O)[O-])ccc1N1CCOCC1 | -45.7
50 | COc1ccc(N2CCN(C(=O)c3nc4nc(C)cc(C)n4n3)CC2)cc1 | 9.69
51 | O=C(c1ccccc1)c1cccn1CC(=O)N1CCN(C2CCCCC2)CC1 | -52.6
52 | Cc1ccc(SCCNC(=O)c2ccc(CN3CCOCC3)cc2)cc1 | -32.6
53 | COc1cccc(-n2c(C)n[nH]c2=O)c1 | 14.1
54 | O=C(NCc1ccco1)Nc1ccc2snnc2c1 | 2.51
55 | CCn1c(SCC(=O)N2CCN(c3ccc(Cl)cc3)CC2)nc2ccccc2c1=O | 8.79
56 | O=c1cc(/N=C/c2coc3c(ccc4ccccc43)c2=O)[nH]c(=S)[nH]1 | 11
57 | CCN(CCNC(=O)C1CCN(S(=O)(=O)CC)CC1)c1ccccc1 | -16.9
58 | O=C(COc1ccc2c3c(c(=O)oc2c1)CCC3)NC(Cc1ccc(Cl)cc1)C(=O)O (stereo not shown) | 3.55
59 | CCOC(=O)C(=O)Nc1ccc(S(=O)(=O)N2CCOCC2)cc1OC | 4.78
60 | O.O=C(NCc1nc2ccccc2[nH]1)c1ccc(Cl)c(S(=O)(=O)N2CCCC2)c1 | -14.3
61 | CN(C(=O)c1cccc(N2C(=O)C3C4C=CC(C4)C3C2=O)c1)C1CCCCC1 (stereo not shown) | 0.921
62 | O=C(CSc1nnc(-c2ccco2)o1)Nc1c(F)cccc1F | -1.95
63 | COc1ccc(NC(=O)CSc2nc3c([nH]c4ccccc43)c(=O)n2C)cc1 | 0.41
64 | Cn1nc(C(=O)NC2CCCCC2)c2c1-c1ccccc1S(=O)(=O)C2 | 11.7
65 | COc1ccc(C2C(C#N)=C(N)N(N(C)C)C3=C2C(=O)CCC3)cc1 (stereo not shown) | 9.88
66 | O=[N+]([O-])c1ccc(Sc2cc[n+]([O-])c3ccccc23)c([N+](=O)[O-])c1 | -65.3
67 | COc1ccc2[nH]c(C)c(CCN3C(=O)OC(C)(C)C3(C)O)c2c1 (stereo not shown) | 9.02
68 | Cc1cc(C)n2nc(SCCOc3ccccc3F)nc2n1 | -22.7
69 | CCn1cc(C(=O)NCc2cccs2)c(=O)c2cc(S(=O)(=O)N3CCOCC3)ccc21 | -20.3

Row | SMILES | hERG current change (%, negative = inhibition) at 10uM [%]
70 | Cc1ccc(CN2CCN(/N=C/c3cccs3)CC2)cc1 | -38
71 | COCCN(C(=O)Nc1ccc(OC)cc1OC)C1CCN(C(C)=O)CC1 | 7.58
72 | Cc1[nH]c2ccccc2c1C(=O)CN1CCSCC1 | 5.84
73 | COc1ccc(/C=N/Nc2nc3ccccc3o2)cc1OC | 13.3
74 | O=C1c2ccccc2C(=O)N1CCSc1ncn[nH]1 | 19.7
75 | CCOC(=O)C1(CC2CCCCO2)CCN(Cc2cn[nH]c2-c2cccc(F)c2)CC1 (stereo not shown) | -53.9
76 | Nn1c(N2CCCCC2)nc2ccccc21 | 6.16
77 | CC(=O)N1CCc2c(sc(NC(=O)CS(=O)(=O)c3ccc(F)cc3)c2C(N)=O)C1 | 15.7
78 | CC1CSc2nnc(CCc3ccccc3)n21 (stereo not shown) | 8.26
79 | CCCOc1ccc(N2C(=O)CC(NCCNc3ccc([N+](=O)[O-])cn3)C2=O)cc1 (stereo not shown) | -72.5
80 | Cc1cc(C)n(CC(O)COCc2ccco2)n1 (stereo not shown) | -3.37
81 | COc1ccc(-c2nsc3c(N4CCN(C(=O)c5ccco5)CC4)ncnc23)cc1 | 10.9
82 | O=[N+]([O-])c1ccc(OC/C=C2\Oc3ccc([N+](=O)[O-])cc3C2N2CCOCC2)cc1 (stereo not shown) | -71.7
83 | O=C(CN1CCCC1)Nc1ccccc1Sc1ccc(Cl)cc1 | -31.1
84 | COc1ccc2c(c1)cc(C(=O)O)n2C | -6.02
85 | Cc1ccc(C)c(NC(=S)NNC(=O)c2csc(C)c2C)c1 | 1.72
86 | CCN(CC)CCCN(C(=O)c1ccc(F)cc1)c1nc(-c2ccc(OC)cc2)cs1 | -75.1
87 | Cc1ccc2c(cnn2C(=O)CCCC(=O)NCc2ccc(F)cc2)c1 | -9.47
88 | CCN(CC)CCn1c(=N)n(CC(O)COc2ccccc2)c2ccccc21.Cl (stereo not shown) | -52.1
89 | COc1ccc(CN2CCN(C(C)C)C(CCO)C2)cc1Cn1cncn1 (stereo not shown) | 34.1
90 | COc1ccc2c(c1)c(C(=O)CN1CCN(Cc3ccccc3)CC1)c(C)n2C | -29.8
91 | CCCCn1c(=O)c(C(=O)NCc2ccncc2)c(O)c2ccccc21 | -44
